The text below walks through data of PubChem BioAssay (NCATS).

Experiment [1] concerns Nanoluciferase (engineered Oplophorus gracilirostris luciferase). Kind of experiment: Primary Nanoluciferase (NLuc) qHTS assay for identification of artifact compounds. (AID 1845222). Note: series mostly up to about 54 µM. A digest of the protocol:
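Compounds are pinned into diluted (1:55) conditioned medium of NLuc-expressing S16 cells and held 15 min at room temperature protected from light. Nano-Glo substrate follows, and luminescence is read 5 min later.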
In general terms: Quantitative high-throughput screening tests each substance at several concentrations.

Experiment [2] is described as follows: Primary redox qHTS assay for identification of artifact compounds. (AID 1845223). A digest of the protocol: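 Redox-cycling detection via DTT (250 uM final) oxidation coupled to Amplex Red (25 uM)/HRP (250 mU/mL) in HBSS. 15 min preincubation plus 30 min after DTT, room temperature. Ex/Em 525/598 nm; 4-parameter Hill fit against DMSO and 10 uM DA3003.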

Unmarked numbers belong to inactive results. Inconclusive results are not listed. Entries that show only a call come without a potency. Calls of active or inactive are those of the source. Calls come from the whole dose curve; as a rule, active = well fitted curve in the direction sought with a large enough effect; inconclusive = small, poorly fitted or top-dose-only effect, or another doubt; inactive = no such curve, though single readings can be large; an effect the other way counts as inactive or inconclusive.

As to `Oc1ccc2c(-c3c(-c4ccccn4)nn4c3CCC4)ccnc2c1`, the Potency entry in experiment [1] and in experiment [2] was “inactive” throughout.

Regarding `CCNC(=O)OC1CCN(c2nncc3cc(OC)c(OC)cc23)CC1`, the Potency result in experiment [1] and in experiment [2] was “inactive” each time.

With `Cc1cccc(-c2nn3c(c2-c2ccnc4ccc(C(N)=O)cc24)CCC3)n1`, the Potency entry in experiment [1] and in experiment [2] was “inactive” throughout.

Turning to `C=C(C)[C@@H]1CC[C@]2(C(=O)O)CC[C@]3(C)[C@H](CCC4[C@@]5(C)CCC(=O)C(C)(C)C5C(O)C[C@]43C)C12` (some centres undefined), the Potency entry in experiment [1] and in experiment [2] was “inactive” throughout.

Turning to `O=C(C[C@@H]1C(C(=O)O)=CO[C@@H](O[C@@H]2O[C@H](CO)[C@@H](O)[C@H](O)[C@H]2O)/C1=C\CO)OCCc1ccc(O)cc1`, the Potency result in experiment [1] and in experiment [2] was “inactive” in each case.

With `C[C@@H]1O[C@@H](OC(=O)Cc2ccccc2)[C@H](O)[C@H](O)[C@H]1O`, the Potency result in experiment [1] and in experiment [2] was “inactive” in each case.

As to `CC1CCC2(C(=O)O)CCC3(C)C(=CCC4C5(C)CCC(O)C(C)(C(=O)O)C5CCC43C)C2C1(C)O` (centres undefined), the Potency result in experiment [1] and in experiment [2] was “inactive” in each case.

With `Cc1cn2cc(CC(=O)N3CCC4(CC3)CN(Cc3ccc(-n5nccn5)cc3Cl)C4)nc2s1`, the Potency result in experiment [1] and in experiment [2] was “inactive” each time.

Turning to `CC1(C)CC[C@]2(C(=O)O)CC[C@]3(C)C(=CCC4[C@@]5(C)CC[C@H](O)C(C)(C)C5CC[C@]43C)C2C1` (some centres undefined), the Potency result in experiment [1] and in experiment [2] was “inactive” throughout.

Turning to `COc1ccccc1N1CCN(CCCCNC(=O)c2ccc(-c3cscn3)cc2)CC1`, the Potency entry in experiment [1] and in experiment [2] was “inactive” throughout.

`CN(C)C(=O)C(O)C(Cc1ccccc1)NC(=O)c1cc2cc(Cl)ccc2[nH]1` (centres undefined): the Potency result in experiment [1] and in experiment [2] was “inactive” in each case.

Take `OC[C@@]1(O)CO[C@H](OC[C@H]2O[C@@H](OCCc3ccccc3)[C@H](O)[C@@H](O)[C@@H]2O)[C@@H]1O`: the Potency result in experiment [1] and in experiment [2] was “inactive” each time.

Take `CC(C)(O)C1CC=C(C(=O)OC[C@H]2O[C@@H](OC(=O)C3=CCC(C(C)(C)O)CC3)[C@H](O)[C@@H](O)[C@@H]2O)CC1` (some centres undefined): the Potency entry in experiment [1] and in experiment [2] was “inactive” in each case.

In the case of `C/C1=C\CC[C@]2(C)O[C@H]2C(=O)c2c(C)coc2C1`, the Potency entry in experiment [1] and in experiment [2] was “inactive” throughout.

For `CC(C)(O)C1CC=C(C(=O)OC[C@H]2O[C@@H](Oc3cc(C(=O)O)cc(O)c3O)[C@H](O)[C@@H](O)[C@@H]2O)CC1` (some centres undefined), the Potency entry in experiment [1] and in experiment [2] was “inactive” throughout.

With `CC(=O)O[C@@H]1[C@H](OC(C)=O)C[C@@]2(C)C(CC[C@@H](C)[C@]23Cc2c(O)cc4c(c2O3)CN([C@@H](CCC(=O)O)C(=O)O)C4=O)C1(C)C` (some centres undefined), the Potency result in experiment [1] and in experiment [2] was “inactive” throughout.

`O=C(O[C@@H]1O[C@H](CO)[C@@H](O)[C@H](O)[C@H]1O)c1ccccc1`: the Potency entry in experiment [1] and in experiment [2] was “inactive” in each case.

Take `CC1(O)CCC2C(C3C1CCC3(C)O)C2(C)C` (centres undefined): the Potency result in experiment [1] and in experiment [2] was “inactive” each time.

As for `CS(=O)(=O)c1ccccc1N1CCN(c2nc3c(c(=O)[nH]2)CSCC3)CC1`, the Potency result in experiment [1] and in experiment [2] was “inactive” throughout.

In the case of `O=C(Nc1ccc(N2CCC(C(=O)N3CCOCC3)CC2)cc1)c1cnc(Oc2ccccc2)nc1`, the Potency entry in experiment [1] and in experiment [2] was “inactive” in each case.

`CC(C)=C1CC2[C@](C)(CC[C@@H](OC(=O)C3(C)OC3C)[C@@]2(C)O)CC1=O` (some centres undefined): the Potency result in experiment [1] and in experiment [2] was “inactive” each time.

In the case of `O=C(O)/C=C/c1ccc(O[C@@H]2O[C@H](CO)[C@@H](O)[C@H](O)[C@H]2O)cc1`, the Potency entry in experiment [1] and in experiment [2] was “inactive” in each case.

As for `Nc1ncnc2c1ncn2[C@H]1O[C@@H](C(=O)N2CCN(CC(=O)Nc3cccc4c3CNC4=O)CC2)[C@H](O)[C@@H]1O`, the Potency result in experiment [1] and in experiment [2] was “inactive” throughout.

Take `COc1ccc(/C=C/C(N)=O)cc1OC`: the Potency entry in experiment [1] and in experiment [2] was “inactive” in each case.

Turning to `O=C(Nc1cc(-c2ccccc2)nn1-c1ccccc1F)c1ccc([N+](=O)[O-])cc1`, the Potency entry in experiment [1] and in experiment [2] was “inactive” in each case.

For the compound `CCCN1CCC[C@@H](c2cccc(S(C)(=O)=O)c2)C1`, the Potency entry in experiment [1] and in experiment [2] was “inactive” each time.

Consider `CC1=C2C3OC(=O)C(C)C3(O)CCC2(C)CCC1` (centres undefined), for which the Potency entry in experiment [1] and in experiment [2] was “inactive” throughout.

Turning to `CC/C=C\CC1C(CC(=O)O)CCC1OC1OC(CO)C(O)C(O)C1O` (centres undefined), the Potency result in experiment [1] and in experiment [2] was “inactive” in each case.

In the case of `OC[C@H]1O[C@@H](OCc2ccccc2)[C@H](O)[C@@H](O)[C@@H]1O`, the Potency entry in experiment [1] and in experiment [2] was “inactive” in each case.

Take `O=C(NC/C=C/CN1CCN(c2cccc(Cl)c2Cl)CC1)c1ccc(-c2ccccn2)cc1`: the Potency entry in experiment [1] and in experiment [2] was “inactive” in each case.

Consider `COc1ccc(-c2ccn(CC[C@](C)(C(=O)NO)S(C)(=O)=O)c(=O)c2)c(F)c1`, for which the Potency entry in experiment [1] and in experiment [2] was “inactive” throughout.

With `C[C@H]1[C@@H](O)[C@H](O)C2[C@]3(C)C([C@@H](O)[C@H]4OC(=O)[C@@H]1[C@@]24C)[C@](C)(O)C=C[C@H]3O[C@@H]1O[C@H](CO)[C@@H](O)[C@H](O)[C@H]1O` (some centres undefined), the Potency entry in experiment [1] and in experiment [2] was “inactive” throughout.
